Compound activity as filed in PubChem.
GPR151 activ = activators of human GPR151, primary screen, cell-based, PathHunter beta-arrestin, luminescence. PathHunter beta-arrestin GPR151 cells. AID 1508602, 2020. 650,000 tested, 1% active. G-protein coupled receptor 151 (Homo sapiens), Q8TDV0. activation, % at 11.2 µM; in the data active means activation above about 4.9%;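 further: 0% = median of compound wells and 100% = cells with positive control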
MITF inh = MITF inhibitors, primary screen, biochemical, AlphaScreen, human | inhibition, % at 2.6 µM | AlphaScreen MITF homodimerization, bead proximity signal | 650,000 tested, 0.91% active; in the data active means inhibition above about 50%;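 further: 0% = vehicle wells with protein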
Target sequence (O75030 whole entry, looked up): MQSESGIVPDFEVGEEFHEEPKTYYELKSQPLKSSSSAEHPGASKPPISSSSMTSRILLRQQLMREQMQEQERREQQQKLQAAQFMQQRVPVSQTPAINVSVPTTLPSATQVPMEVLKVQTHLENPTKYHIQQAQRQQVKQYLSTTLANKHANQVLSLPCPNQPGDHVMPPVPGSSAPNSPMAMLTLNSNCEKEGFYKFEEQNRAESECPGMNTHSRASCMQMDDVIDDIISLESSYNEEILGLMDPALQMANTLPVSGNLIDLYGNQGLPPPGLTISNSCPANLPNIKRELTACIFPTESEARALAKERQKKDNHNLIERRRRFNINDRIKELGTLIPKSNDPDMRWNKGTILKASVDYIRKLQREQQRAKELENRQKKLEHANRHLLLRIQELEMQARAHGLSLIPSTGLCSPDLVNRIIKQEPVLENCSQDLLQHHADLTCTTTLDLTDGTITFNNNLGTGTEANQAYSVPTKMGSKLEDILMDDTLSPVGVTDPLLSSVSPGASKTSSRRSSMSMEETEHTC
TEAD-YAP block = TEAD-YAP interaction inhibition, primary screen, TEAD-YAP interaction inhibitor project, luminescence, HEK-TIYL cells; TEAD-Gal4/YAP UAS-luciferase luminescence; inhibition, % at 9.12 µM; 640,000 tested, 1.4% active; in the data active means inhibition above about 32%;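 further: 0% = median of test compound wells and 100% = reference inhibitor wells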
FBW7 act = FBW7 E3 ligase activators, primary screen, biochemical, AlphaScreen, human | F-box/WD repeat-containing protein 7 (Homo sapiens), Q969H0 | AlphaScreen FBW7–phospho-cyclin E peptide binding, activator screen | normalized activity (activation), % at 26.1 µM | 650,000 tested, 0.13% active | AID 1259310, 2017; in the data active means normalized activity above about 1.9%;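 further: purified mutant Fbw7 with reduced substrate affinity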
Numbers without * were called inactive. This is a sample that favours compounds with a hit; in the whole collection about 3.4% have one here.

SMILES	GPR151 activ	MITF inh	TEAD-YAP block	FBW7 act
COC(=O)C1=NNC2C(=O)N(c3ccc(Br)cc3)C(=O)C12 (stereo unspecified)	-1	1	-1	0
O=C(NC1CCCCCC1)c1ccc2c(=O)n(Cc3ccc4c(c3)OCO4)c(=S)[nH]c2c1	-1	3	-2	0
CCc1ccc(Cc2c(O)[nH]c(=O)[nH]c2=O)cc1	1	-8	-10	0
Cc1sc2nc(N)c(C(=O)NC(C)C)cc2c1C	0	10	4	0
Cc1noc(C)c1-c1nc(NCCCN2CCCC2=O)c2ncn(-c3ccsc3)c2n1	-2	-2	59*	0
CC1CCC(NC(=O)C(=O)Nc2ccccc2F)CC1 (stereo unspecified)	0	-4	-24	0
Cc1cc(F)ccc1NC(=O)Cn1cc2c(n1)CCCC2	0	1	0	0
Cc1ccc2nc(-c3ccccc3Br)cn2c1	-6	-8	73*	0
Cc1ccc(N2C(=O)C3C4c5ccccc5C(C=O)(c5ccccc54)C3C2=O)cc1[N+](=O)[O-] (stereo unspecified)	1	8	34*	0
C=C(C)CNC(=S)N/N=C/c1ccc(OCCC)cc1O	0	9	4	-1
C=CCN1/C(=C/C(=C/c2sc3ccccc3[n+]2CC=C)CC)Sc2ccccc21	4	52*	83*	0
Nc1c(C(=O)Nc2ccccc2)sc2nc3cc4c(cc3cc12)OCO4	0	-12	-43	0
Nc1cccc(-c2nc(NCCc3ccc(O)cc3)c3ncn(-c4ccccc4)c3n2)c1	-1	0	38*	0
Cc1ccc(-n2nc3c(c2NC(=O)CCC2CCCCC2)CSC3)c(C)c1	1	2	-4	1
CC1(Cc2ccncc2)C(=O)Nc2cc(C(F)(F)F)ccc21 (stereo unspecified)	1	-7	7	0
Cc1cc(C)nc(-n2ncc(Cl)c(Cl)c2=O)n1	-1	9	86*	0
COc1ccc2cc3cc(C(=O)NC4CC4)sc3nc2c1	-5	-1	74*	0
COc1ccc(C(=O)Nc2ncn[nH]2)cc1OC	1	32	7	0
CC(=O)OC(=C(Cl)Cl)c1ccc(C(OC(C)=O)=C(Cl)Cl)cc1	4	-1	42*	0
CC1(C(/C=C/c2ccccc2)=N/NC(N)=O)CCCCC1	0	1	4	0
S=C(Nc1ccc2c(c1)OCO2)Nc1ccc2c(c1)OCO2	-1	2	-18	0
COC(=O)c1sc(N)c(C(=O)OC)c1COC(=O)c1c(C)noc1C	-1	9	46*	0
CC(=O)Nc1cc2ccccc2cc1NC(C)=O	-1	-24	0	0
COC(=O)c1cc(C(=O)N2CCN(c3cccc(Cl)c3)CC2)cc([N+](=O)[O-])c1	1	4	63*	0
O=C(/C=C/Nc1cccc(O)c1)c1ccc(Cl)cc1	-1	5	97*	0
SMILES	GPR151 activ	MITF inh	TEAD-YAP block	FBW7 act
Cc1ccc(N2CC(NC(=O)N(CCO)CCO)CC2=O)cc1 (stereo unspecified)	0	23	12	0
CN1CCN(C(=O)c2ccc(-c3nc(NC4CC4)c4ncn(-c5ccsc5)c4n3)cc2)CC1	0	2	49*	0
CC1=C(C(=O)OCC2CCCO2)C(c2ccc([N+](=O)[O-])cc2)NC(=O)N1 (stereo unspecified)	0	-1	3	0
C/C1=C2N=C(/C=C3N=C(/C(C)=C4\NC(C(CC(N)=O)C4(C)CCC(=O)NCC(C)OP(=O)(O)OC4C(CO)OC(n5cnc6cc(C)c(C)cc65)C4O)C4(C)N=C1C(CCC(N)=O)C4(C)CC(N)=O)C(CCC(N)=O)C\3(C)C)C(CCC(N)=O)C/2(C)CC(N)=O (stereo unspecified)	-9	-35	33*	0
Nc1cccc(-c2nc(NCCN3CCOCC3)c3ncn(-c4ccccc4)c3n2)c1	-3	-3	58*	0
O=C(CN1CCCC1)N/N=C/c1c(O)ccc2ccccc12	0	58*	88*	-2
COc1ccc(C)cc1NC(=O)CCC1CCCC1	1	-4	-6	0
CN(C)CCNC(=O)c1cccc(-c2cnn3c(NCc4cccs4)ccnc23)c1	0	-1	93*	0
O=S1(=O)N=C(CN2CCCN(Cc3ccccc3)CC2)Nc2ccc(Cl)cc21	-3	5	-10	0
CC(C)(C)c1ccc(OCC(=O)Nc2nccs2)cc1	0	-1	74*	0
O=C(Cc1ccccc1)Nc1ccc(N2C(=O)c3ccc4c5c(ccc(c35)C2=O)CC4)cc1	1	-1	43*	0
CCOc1ccc(C(=O)NC(=S)Nc2cccnc2)cc1[N+](=O)[O-]	0	-7	27	0
O=C(NC1CC1)c1ccc(-c2nc(NCCCN3CCCC3=O)c3ncn(-c4ccsc4)c3n2)cc1	1	17	42*	0
CCOc1ccc(/C=C2\SC(N3CCOCC3)=NC2=O)cc1	0	8	8	2.3*
O=C(NNC(=O)C1CCCCC1)c1cnccn1	0	13	-3	0
CCN(CC)S(=O)(=O)c1cccc(C(=O)N/N=C/c2ccc(O)c(O)c2O)c1	2	61*	-6	-1
CCn1cnc2cc(NCc3cc(OC)c(OC)c(OC)c3)ccc21	-1	13	58*	1
Cn1cccc1CN1CCN(C(=O)c2ccc(-c3ccccc3)cc2)CC1	1	33	-6	0
COc1ccccc1COCC(O)CNC(C)(C)C (stereo unspecified)	1	39	10	0
CCCc1ccc(C(=O)Nc2cnc3ccccc3c2)cc1	-5	12	70*	0
COc1ccccc1/C=C/CN1CCNC(=O)C1CC(=O)NC1CCC1 (stereo unspecified)	0	-6	7	0
COc1ccc2[nH]c(CN3CCC4(CC3)NC(=O)c3ccccc3O4)c(C)c2c1	-1	2	68*	0
CSc1nc(N)nc(SCC(=O)c2ccc(Cl)s2)c1C#N	-1	14	-12	1
COc1cc(C=Nc2ccc(I)cc2)ccc1O	-1	24	15	0
Oc1c(C(c2cccnc2)N2CCOCC2)cc(Cl)c2cccnc12 (stereo unspecified)	0	42	17	0
COc1ccc(-c2nc(NCCN(C(C)C)C(C)C)c3ncn(-c4ccsc4)c3n2)cc1	-1	-8	7	0
CC1C(=O)NN=C1C(=O)N/N=C/c1cccc(O)c1 (stereo unspecified)	-4	2	22	0
CC(N)(Cc1ccc(O)c(O)c1)C(=O)O (stereo unspecified)	1	56*	0	0
CCOC(=O)C1=C(O)/C(=C/c2ccccc2)SC1=Nc1ccccc1	-1	21	-3	0
